# Measured values published in PubChem BioAssay (NCATS).
# Calls of active or inactive are those of the source. Calls follow the shape of the dose curve; as a rule, active = well fitted inhibition curve with a large enough effect; inconclusive = small, poorly fitted or top-dose-only effect; inactive = no such curve, though single readings can be large or run the other way.
# Target: Pyruvate kinase (Leishmania mexicana) (UniProt Q27686)
# Test: qHTS Validation Assay for Inhibitors of Leishmania Mexicana Pyruvate Kinase (AID 945)
# Conditions: purified L. mexicana pyruvate kinase, enzyme activity, E451W mutant enzyme; series mostly up to 57.5 µM
# Procedure, shortened: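 Eight-point qHTS titrations in triplicate, data normalized to DMSO neutral control. Reaction: 0.2 nM LmPYK E451W mutant, 0.5 mM PEP, 0.1 mM ADP, 7 mM MgCl2, pH 7.2, one hour at room temperature; luminescent ATP detection.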
# Pyruvate kinase (Leishmania mexicana), sequence (Q27686 2-499 E452W): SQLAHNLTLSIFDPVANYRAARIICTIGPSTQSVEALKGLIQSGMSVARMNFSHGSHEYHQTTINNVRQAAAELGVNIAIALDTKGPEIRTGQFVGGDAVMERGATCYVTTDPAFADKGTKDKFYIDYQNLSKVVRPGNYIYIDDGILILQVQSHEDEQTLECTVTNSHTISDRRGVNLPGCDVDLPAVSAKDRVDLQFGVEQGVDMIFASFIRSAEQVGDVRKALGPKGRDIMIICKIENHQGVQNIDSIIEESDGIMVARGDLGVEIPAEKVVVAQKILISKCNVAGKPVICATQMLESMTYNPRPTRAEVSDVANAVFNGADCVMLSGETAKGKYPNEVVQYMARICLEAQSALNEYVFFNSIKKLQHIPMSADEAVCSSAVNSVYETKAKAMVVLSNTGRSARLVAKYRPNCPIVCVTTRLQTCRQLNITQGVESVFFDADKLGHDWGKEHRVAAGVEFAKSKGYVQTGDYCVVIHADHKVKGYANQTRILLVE
row,SMILES,outcome
1,CCN(CC)CCNC(=O)c1cc(Cl)c(N)cc1OC,inactive
2,COc1ccc(Cl)cc1C(=O)NCCc1ccc(S(=O)(=O)NC(=O)NC2CCCCC2)cc1,inactive
3,C#CCN(C)Cc1ccccc1,inactive
4,CN(C)CCC=C1c2ccccc2CCc2ccccc21,inactive
5,OCc1cc(C(O)CNCCCCCCOCCCCc2ccccc2)ccc1O (stereo unspecified),inactive
6,COC(=O)C1=C(C)NC(C)=C(C(=O)OC)C1c1ccccc1[N+](=O)[O-],inactive
7,CCCCCCCCCCCCCCCC(=O)NCCO,inactive
8,NC(N)=NCCC[C@H](N)C(=O)O,inactive
9,OCCN1CCN(CCCN2c3ccccc3Sc3ccc(Cl)cc32)CC1,inactive
10,CN(C)CCCN1c2ccccc2Sc2ccc(Cl)cc21,inactive
11,C[C@]12C[C@H](O)[C@H]3[C@@H](CCC4=CC(=O)CC[C@@]43C)[C@@H]1CC[C@@H]2C(=O)CO,inactive
12,C[C@]12CC[C@@H]3c4ccc(O)cc4CC[C@H]3[C@@H]1CCC2=O,inactive
13,CNCCCC1c2ccccc2C=Cc2ccccc21,inactive
14,CCCn1cnc2c1c(=O)n(CCCCC(C)=O)c(=O)n2C,inactive
15,N=c1c[n+](N2CCOCC2)[n-]o1,inactive
16,CC1=C(CC(=O)O)c2cc(F)ccc2/C1=C\c1ccc(S(C)=O)cc1 (stereo unspecified),inactive
17,CC(C)NC[C@H](O)c1ccc(O)c(O)c1,inactive
18,CC(=O)OCC(=O)[C@@]1(O)CC[C@H]2[C@@H]3CCC4=CC(=O)CC[C@]4(C)[C@H]3C(=O)C[C@@]21C,inactive
19,NC1CCN(c2cccc(Cl)n2)CC1,inactive
20,Nc1cc(=O)[nH]c(N)n1,inactive
21,CC1=C(CC(=O)O)c2cc(F)ccc2/C1=C\c1ccc(S(C)(=O)=O)cc1,inactive
